This note sets out measurements from PubChem BioAssay (Tox21).

A number with no mark means an inactive call. Results filed as inconclusive are left out. Calls of active or inactive are those of the source. Unless noted, calls follow the shape of the dose curve; as a rule, active = well fitted curve in the direction sought with a large enough effect in the repeat runs; inconclusive = weak or mixed curves; inactive = no such curve, though single readings can be large; an effect the other way counts as inactive or inconclusive.

The target in experiment [1] is Thyrotropin receptor (Homo sapiens) (UniProt P16473). Nature of the experiment: qHTS assay to identify small molecule agonists of the thyroid stimulating hormone receptor (TSHR) signaling pathway (AID 1224843; calls by dose curve; also: % is scaled to controls: 0 for no effect and ±100 for the full control effect; nearly all actives have a fitted effect of over 45% in size). A digest of the protocol:
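Steps: seed 800 TSHR-HEK293 cells per well; add test compound and hold 30 min at ambient temperature; dispense cAMP-d2 then anti-cAMP cryptate; incubate 1 h at ambient; measure fluorescence intensity.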
(In general: In qHTS, concentration-response curves come from the screen itself.)

A short description of experiment [2]: qHTS assay to identify small molecule agonists of H2AX - cell viability counter screen (AID 1224847; calls by dose curve; also: top concentration of the series differs between compounds; % is scaled to controls: 0 for no effect and ±100 for the full control effect; nearly all actives have a fitted effect of over 30% in size). A digest of the protocol: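 Wild-type CHO-K1 cells (10% FBS medium) were plated overnight at 37C, exposed to compounds at 15 concentrations for 3 hr at 37C (0.76% DMSO final), and viability was read as CellTiter-Glo luminescence after 30 min at room temperature.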

A short description of experiment [3]: qHTS assay to identify small molecule antagonists of the estrogen related receptor (ERR) signaling pathway from Tox21 library (AID 1224848). Also: potency is read from the fitted curve at half-maximal effect; nearly all actives have a fitted effect of over 50% in size. A digest of the protocol:
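Luminescent reporter read-out (ONE-Glo) from NTP's ERR cell line after 18 h treatment at 37 C with DMSO-dissolved Tox21 compounds; cells pre-plated 6 h beforehand at 2,000 per well.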

Experiment [4] in a line: qHTS assay to identify small molecule agonists of the estrogen related receptor (ERR) signaling pathway from Tox21 library (AID 1224849; calls by dose curve; also: % is scaled to controls: 0 for no effect and ±100 for the full control effect; nearly all actives have a fitted effect of over 15% in size). The conditions noted are these: ERR reporter cell line, ONE-Glo luciferase, 18 h; at 92.4 µM (top of the series) unless noted. A digest of the protocol: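 ERR reporter cells (NTP line) pre-incubated 6 hours at 37 C, then exposed to compounds for 18 hours at 37 C. ONE-Glo luciferase luminescence was read after 30 minutes at room temperature.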

Experiment [5] can be described thus: qHTS RealTime-Glo MT Cell Viability Assay in HepG2 cells - 24 hour (AID 1224867). Also: % is scaled to controls: 0 for no effect and ±100 for the full control effect; nearly all actives have a fitted effect of over 50% in size. A digest of the protocol: (§1)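 Cell number in HepG2 cultures estimated from NanoLuc luminescence generated by metabolic reduction of a prosubstrate by living cells. The homogeneous, nonlytic format allowed repeated reads at 0, 8, 16, 24, 32 and 40 h of compound exposure.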
Experiment [6] is described as follows: qHTS RealTime-Glo MT Cell Viability Assay in HEK293 cells - 32 hour (AID 1224868). Also: top concentration of the series differs between compounds; % is scaled to controls: 0 for no effect and ±100 for the full control effect; nearly all actives have a fitted effect of over 50% in size. A digest of the protocol: (§2)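 Homogeneous bioluminescent viability format in HEK293 cells (600 cells/well). Following 5 h at 37 C/5% CO2, 23 nL compound was pintooled; the signal was measured repeatedly during 40 h incubation.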
Experiment [7] can be described thus: A CellTox Green Cytotoxicity Assay to monitor cytotoxicity in HEK293 cells - 0 hour (AID 1224869). Also: % is scaled to controls: 0 for no effect and ±100 for the full control effect; nearly all actives have a fitted effect of over 50% in size. A digest of the protocol: (§3)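 HEK293 cells, 600/well, were preincubated 5 hours and then exposed to compounds at 37 C for up to 40 hours. A cell-impermeant cyanine dye staining dead-cell DNA was read by fluorescence at 0, 8, 16, 24, 32 and 40 h time points.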
The nature of experiment [8]: qHTS RealTime-Glo MT Cell Viability Assay in HepG2 cells - 40 hour (AID 1224870). A digest of the protocol:
(§4)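 HepG2 cells (600/well) mixed with RealTime-Glo MT reagent, settled 5 h at 37 C/5% CO2 before compound addition. Nonlytic NanoLuc luminescence from viable-cell prosubstrate reduction read repeatedly during 40 h treatment at 37 C.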

The nature of experiment [9]: A CellTox Green Cytotoxicity Assay to monitor cytotoxicity in HEK293 cells - 40 hour (AID 1224871). Also: nearly all actives have a fitted effect of over 45% in size. Also: potency is read from the fitted curve at half-maximal effect. A digest of the protocol: as §3
The nature of experiment [10]: qHTS RealTime-Glo MT Cell Viability Assay in HEK293 cells - 16 hour (AID 1224872). A digest of the protocol:
as §2

Experiment [11] in a line: qHTS RealTime-Glo MT Cell Viability Assay in HepG2 cells - 8 hour (AID 1224873). Also: % is scaled to controls: 0 for no effect and ±100 for the full control effect; nearly all actives have a fitted effect of over 55% in size. A digest of the protocol:
as §4

A short description of experiment [12]: A CellTox Green Cytotoxicity Assay to monitor cytotoxicity in HEK293 cells - 24 hour (AID 1224875). Also: % is scaled to controls: 0 for no effect and ±100 for the full control effect; nearly all actives have a fitted effect of over 45% in size. A digest of the protocol:
as §3

A short description of experiment [13]: A CellTox Green Cytotoxicity Assay to monitor cytotoxicity in HepG2 cells - 16 hour (AID 1224876). Also: % is scaled to controls: 0 for no effect and ±100 for the full control effect; nearly all actives have a fitted effect of over 45% in size. A digest of the protocol: (§5)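 HepG2 cells, 600/well, preincubated 5 h with CellTox Green dye, then exposed to Tox21 compounds in DMSO at 37 C for up to 40 h. Dead-cell DNA fluorescence read at the indicated time point.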
The nature of experiment [14]: qHTS RealTime-Glo MT Cell Viability Assay in HepG2 cells - 32 hour (AID 1224877). Also: % is scaled to controls: 0 for no effect and ±100 for the full control effect; nearly all actives have a fitted effect of over 55% in size. A digest of the protocol: as §1
A short description of experiment [15]: A CellTox Green Cytotoxicity Assay to monitor cytotoxicity in HepG2 cells - 24 hour (AID 1224878). Also: nearly all actives have a fitted effect of over 45% in size. Also: potency is read from the fitted curve at half-maximal effect. As to Cytotoxicity: % is scaled to controls: 0 for no effect and ±100 for the full control effect. A digest of the protocol:
as §5

Experiment [16] is described as follows: A CellTox Green Cytotoxicity Assay to monitor cytotoxicity in HepG2 cells - 40 hour (AID 1224879). Also: nearly all actives have a fitted effect of over 40% in size. Also: potency is read from the fitted curve at half-maximal effect. A digest of the protocol: as §5
Experiment [17] in a line: qHTS assay to identify small molecule agonists of H2AX (AID 1224845; active = well fitted activation curve with a large enough effect in the signal ratio in the repeat runs, not every such curve was filed as active; the % refers to the signal ratio; also: % is scaled to controls: 0 for no effect and ±100 for the full control effect). A digest of the protocol: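 Wild-type CHO-K1 cells, plated overnight, exposed 3hr at 37C to 15 concentrations (0.76% DMSO final). Lysed, then HTRF anti-pH2AX (S139) cryptate and anti-H2AX-d2 antibodies, 24 hr room temperature; 665/620 nm emission read.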
The nature of experiment [18]: qHTS assay to identify small molecule agonists of the hypoxia (HIF-1) signaling pathway - cell viability counter screen (AID 1224844; calls by dose curve). A digest of the protocol: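 HRE-bla ME-180 cells, 2,000/well in 0.5% dialyzed FBS medium, treated 17 h at 37C with compounds. Viability read in the same wells as the bla reporter, by CellTiter-Glo luminescence after 30 min at room temperature.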

The nature of experiment [19]: qHTS assay to identify small molecule agonists of the hypoxia (HIF-1) signaling pathway (AID 1224846; active = well fitted activation curve with a large enough effect in the signal ratio in the repeat runs, not every such curve was filed as active; the % refers to the signal ratio; also: % is scaled to controls: 0 for no effect and ±100 for the full control effect). A digest of the protocol: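 HRE-bla ME-180 beta-lactamase reporter cells in medium with 0.5% dialyzed FBS, pre-incubated 5 h then exposed to compounds 17 h at 37C, 5% CO2; reporter induction read with CCF4-AM FRET substrate.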
Experiment [20] is described as follows: qHTS RealTime-Glo MT Cell Viability Assay in HEK293 cells - 40 hour (AID 1224874). To be noted: RealTime-Glo luminescence; max response: hits give low values. A digest of the protocol:
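600 cells/well were plated with the nonlytic NanoLuc/prosubstrate reagent, pre-incubated 5 h, then given 23 nL of compound in DMSO. Incubation at 37 C for 40 h, with luminescence from viable-cell-reduced substrate read repeatedly from 0 h.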

Chain of Thyrotropin receptor (Homo sapiens) (P16473 whole entry, looked up): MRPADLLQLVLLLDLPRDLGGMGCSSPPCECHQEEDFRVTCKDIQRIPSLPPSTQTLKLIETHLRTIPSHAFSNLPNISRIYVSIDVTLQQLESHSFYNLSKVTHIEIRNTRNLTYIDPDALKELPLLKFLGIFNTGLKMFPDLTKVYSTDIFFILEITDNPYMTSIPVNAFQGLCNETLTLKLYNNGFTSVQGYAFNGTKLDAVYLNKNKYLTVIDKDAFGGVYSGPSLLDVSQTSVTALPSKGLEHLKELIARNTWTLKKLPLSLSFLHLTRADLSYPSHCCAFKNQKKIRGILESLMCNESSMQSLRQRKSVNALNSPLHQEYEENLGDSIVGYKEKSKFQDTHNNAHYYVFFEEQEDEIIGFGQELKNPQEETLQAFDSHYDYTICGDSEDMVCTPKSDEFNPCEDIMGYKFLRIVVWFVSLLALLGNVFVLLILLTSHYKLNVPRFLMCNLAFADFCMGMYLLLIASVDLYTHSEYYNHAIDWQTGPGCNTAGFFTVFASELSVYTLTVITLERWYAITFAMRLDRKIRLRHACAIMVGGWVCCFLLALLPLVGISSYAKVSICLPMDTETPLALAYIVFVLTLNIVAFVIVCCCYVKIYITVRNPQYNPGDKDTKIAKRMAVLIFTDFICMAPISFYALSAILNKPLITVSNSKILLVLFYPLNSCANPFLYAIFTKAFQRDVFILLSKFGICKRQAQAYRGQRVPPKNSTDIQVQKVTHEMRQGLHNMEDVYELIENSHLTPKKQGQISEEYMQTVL

On to `OCC(CO)n1cnc(-c2ccc(F)cc2)c1-c1ccnc(Oc2ccccc2)n1`, for which the Potency result in experiment [1], in experiment [2], in experiment [5], in experiment [6], in experiment [7] and in experiment [8] was “inactive” throughout. Moreover, the Potency result in [9], in experiment [10], in experiment [11], in experiment [12], in experiment [13] and in [14] was “inactive” each time. In addition, the Potency result in [15] and in experiment [16] was “inactive” each time. In addition, the Potency in experiment [3] was 27.3 µM (active). In addition, in experiment [4], the activity change, positive = activation was -29%.

Consider `O=C(CCS)OCC(COC(=O)CCS)(COC(=O)CCS)COC(=O)CCS`, for which the Potency entry in experiment [1], in experiment [17], in experiment [2], in experiment [5], in experiment [7] and in [9] was “inactive” in each case. Further, the Potency result in experiment [11], in experiment [12], in [13], in [14], in experiment [15] and in experiment [16] was “inactive” each time.

Regarding `O=C(O)CCC(=O)OC[C@@H](NC(=O)C(Cl)Cl)[C@H](O)c1ccc([N+](=O)[O-])cc1`, the Potency result in [18], in [17], in experiment [2], in [5], in experiment [6] and in [7] was “inactive” each time. Also, the Potency entry in experiment [8], in experiment [10], in [11] and in experiment [14] was “inactive” throughout. For the same compound, the call in experiment [19] was inactive. Further, the Potency in [9] is 21.3 µM (active); in experiment [15], 19 µM (active); in experiment [16], 19 µM (active). In addition, the max response in [20] was 5.1%.

On to `C[C@@H]1[C@H](O)[C@@H](C)/C=C/C=C\C=C\C=C\C=C\C=C\C=C\[C@H](O[C@@H]2O[C@H](C)[C@@H](O)[C@H](N)[C@@H]2O)C[C@@H]2O[C@](O)(C[C@@H](O)C[C@@H](O)[C@H](O)CC[C@@H](O)C[C@@H](O)CC(=O)O[C@H]1C)C[C@H](O)[C@H]2C(=O)O` (stereo in doubt), for which the Potency result in experiment [1], in [2], in experiment [5], in experiment [6], in [7] and in experiment [8] was “inactive” in each case. Moreover, the Potency result in experiment [10], in experiment [11], in [13], in experiment [14], in experiment [15] and in [16] was “inactive” throughout. Also, in experiment [20], the max response was -0.557%.

In the case of `SCCc1cnccn1`, the Potency entry in experiment [1], in experiment [17], in [2], in experiment [5], in experiment [6] and in [7] was “inactive” throughout. Besides, the Potency entry in experiment [8], in experiment [9], in experiment [10], in [11], in experiment [12] and in experiment [14] was “inactive” each time. Moreover, the Potency entry in experiment [15] and in [16] was “inactive” in each case. The activity change, positive = activation in experiment [4] is -18.7%. Also, in experiment [20], the max response was 10.1%.

With `CC[C@H]1OC(=O)[C@H](C)[C@@H](O[C@H]2C[C@@](C)(OC)[C@@H](O)[C@H](C)O2)[C@H](C)[C@@H](O[C@@H]2O[C@H](C)C[C@H](N(C)C)[C@H]2O)[C@](C)(O)C[C@@H](C)/C(=N\OCOCCOC)[C@H](C)[C@@H](O)[C@]1(C)O`, the Potency result in experiment [1], in experiment [17], in [2], in experiment [5], in experiment [6] and in experiment [7] was “inactive” throughout. The Potency result in experiment [8], in [9], in experiment [10], in experiment [11], in experiment [12] and in experiment [14] was “inactive” each time. The Potency entry in [15] and in experiment [16] was “inactive” in each case. Moreover, in experiment [4], the activity change, positive = activation is -14.4% [at 42.5 µM]. In addition, the max response in experiment [20] is -15%.

Consider `CC(=O)OCCC1CCCCC1`, for which the Potency entry in [18], in [17], in experiment [2], in experiment [5], in [7] and in [8] was “inactive” each time. Also, the Potency entry in experiment [9], in experiment [10], in experiment [11], in experiment [12] and in experiment [14] was “inactive” in each case. In addition, the compound was classed as inactive in experiment [19]. The max response in experiment [20] is 6.39%.
